# Compound activity as filed in PubChem.
# TMEM16A inh = mouse TMEM16A channel inhibition, primary screen; Q8BHY3; HEK293 TMEM16A/YFP iodide influx fluorescence, ionomycin; normalized B-score (activity score, 25-100; higher = stronger inhibition) at 10 µM; 310,000 compounds, 1.2% hits;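 active means ratio plate-corrected score three or more library SD toward inhibition, starting fluorescence score within five deviations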;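 further: score derived from kinetic fluorescence span divided by baseline fluorescence per well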
# Target sequence (Q8BHY3 whole entry, looked up): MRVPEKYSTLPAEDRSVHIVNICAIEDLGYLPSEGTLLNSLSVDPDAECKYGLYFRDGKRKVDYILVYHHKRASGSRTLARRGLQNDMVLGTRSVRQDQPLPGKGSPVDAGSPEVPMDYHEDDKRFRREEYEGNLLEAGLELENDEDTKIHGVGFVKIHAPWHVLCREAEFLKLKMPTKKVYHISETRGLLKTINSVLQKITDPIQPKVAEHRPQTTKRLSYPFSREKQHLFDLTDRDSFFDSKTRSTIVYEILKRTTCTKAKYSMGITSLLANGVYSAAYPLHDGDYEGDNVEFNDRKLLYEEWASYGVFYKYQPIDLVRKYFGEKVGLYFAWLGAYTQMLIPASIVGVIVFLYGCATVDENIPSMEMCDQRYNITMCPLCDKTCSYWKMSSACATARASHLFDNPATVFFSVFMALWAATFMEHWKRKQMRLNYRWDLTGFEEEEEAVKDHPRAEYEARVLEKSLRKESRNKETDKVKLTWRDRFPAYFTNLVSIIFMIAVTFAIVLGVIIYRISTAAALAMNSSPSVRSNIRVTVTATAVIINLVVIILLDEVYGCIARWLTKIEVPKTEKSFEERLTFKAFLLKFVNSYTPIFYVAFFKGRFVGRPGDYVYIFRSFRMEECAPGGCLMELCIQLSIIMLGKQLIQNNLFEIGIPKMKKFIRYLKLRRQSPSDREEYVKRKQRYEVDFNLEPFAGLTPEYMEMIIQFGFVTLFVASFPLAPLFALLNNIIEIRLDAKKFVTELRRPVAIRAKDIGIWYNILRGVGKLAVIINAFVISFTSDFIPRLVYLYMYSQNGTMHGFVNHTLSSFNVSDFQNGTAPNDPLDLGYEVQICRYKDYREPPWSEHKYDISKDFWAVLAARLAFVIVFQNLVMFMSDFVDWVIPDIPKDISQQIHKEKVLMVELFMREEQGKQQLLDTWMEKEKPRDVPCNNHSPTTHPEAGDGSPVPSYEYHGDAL
# CHT inh = inhibitors of human choline transporter CHT | Q9GZV3 | CHT-expressing cells, membrane potential dye, choline response; active compounds read low | B-score at 10 µM | 310,000 compounds, 0.86% hits | AID 488975;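 active means B-score over 3 SD under the library average, and starting fluorescence ratio not unusually high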;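 further: choline stimulus applied at its EC90 after an EC20 pre-addition; B-score computed on integrated fluorescence ratio after choline addition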
# ANO1 activ = activators or potentiators of mouse TMEM16A chloride channel | Q8BHY3 | HEK293 TMEM16A/YFP-H148Q/I152L, iodide quench fluorescence; active compounds read low | B-score at 10 µM | 340,000 compounds, 0.3% hits;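 active means fluorescence-ratio B-score plate-corrected deviation score at least 3 library SD below zero, with starting fluorescence score within 5 deviations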;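 further: channel opened by trigger with iodide after compound preincubation; score built on the fluorescence ratio of max minus min over baseline; more negative score means more quench and so TMEM16A activation or potentiation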
# CHT PAM = allosteric activators of human choline transporter CHT | 310,000 compounds, 0.49% hits | Q9GZV3 | B-score at 10 µM | CHT-expressing cells, membrane potential dye, choline EC20; active compounds read high; LV-AA mutant CHT in HEK293 cells;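 active means initial fluorescence not abnormally high and integrated response B-score, plate-corrected, over 3 SD above library mean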
# * = called active by the depositor; i = inactive; / = no result shown. Compounds with a hit are over-represented: about 2.3% of the library has one in this group of screens.
SMILES,TMEM16A inh,CHT inh,ANO1 activ,CHT PAM
CC(=O)OC1COC(OC2C(O)C(C)OC(OC3C(OC4CCC5(C)C(CCC6(C)C5CC=C5C7CC(C)(C)CCC7(C(=O)O)CCC56C)C4(C)CO)OCC(O)C3O)C2O)C(O)C1OC(C)=O (configuration not stated),100*,i,/,i
CCC(C)(C)c1ccc(OCCCC[n+]2ccc(C)cc2)c(C(C)(C)CC)c1,100*,i,/,i
Cc1cc(Br)ccc1NC(=S)Nc1cccc([N+](=O)[O-])c1,100*,i,i,i
Cc1cccc2c(=O)cc(C(F)(F)F)[nH]c12,i,i,i,i
CCCn1cnnc1CNC(=O)C1CCC(=O)N(CCCc2ccccc2)C1 (configuration not stated),i,i,i,i
N#C/C(=C\c1cccs1)Sc1nc2ccccc2s1,i,i,-20*,i
O=C(c1ccco1)N1CCN(S(=O)(=O)c2ccc3[nH]c(=O)oc3c2)CC1,i,i,i,i
O=C(NCCc1ccccc1)N1c2ccccc2Sc2ccccc21,100*,i,i,i
COc1cc(C(=O)NC2Cc3ccccc3C2)ccc1OC1CCN(C(C)=O)CC1,i,i,i,i
CC1(C)[C@@H](O)CC[C@]2(C)C3C(O)C=C4[C@H]5C[C@@](C)(C(=O)O)CC[C@]5(C)CC[C@]4(C)[C@]3(C)CC[C@@H]12 (some centres not stated),100*,i,/,i
CC(N)C(=O)NC(CO)C(O)C(N)C=O (configuration not stated),/,/,i,/
O=S(=O)(Nc1ccc(-c2ccc(N3CCOCC3)nn2)cc1)c1ccc(Cl)c(Cl)c1,25*,i,i,i
C=CCN(C(=O)C1=NN(C2CCS(=O)(=O)C2)C(=O)CC1)c1nc(-c2ccc([N+](=O)[O-])cc2)cs1 (configuration not stated),i,i,-4.7*,i
COc1cccc(CNC2CCCCCCC2)c1OC,i,i,i,i
C=C1CCN(c2ccc(C(=O)NCCC)cc2[N+](=O)[O-])CC1,i,i,-6.4*,i
COc1ccc(-c2nc(-c3ccncc3)no2)c(OC)c1,i,i,i,i
Cc1ccc(NC(=O)c2cnccn2)cc1C,i,i,i,i
CC(C)NCC(O)Cn1c2c(c3ccccc31)CCc1c-2cnn1-c1ccccc1 (configuration not stated),i,-6.5*,i,i
CSCc1ccc(C(=O)N2CCCC(Nc3ccc4c(c3)OCCO4)C2)o1 (configuration not stated),i,i,i,i
COc1ccc(/C=N/N=C2/CC(C)(C)Cc3n[nH]c(=O)cc32)cc1,i,i,-9.1*,i
COc1ccc(CNCCc2ccc(Cl)cc2)cc1OCc1ccccc1,100*,i,i,i
CCCCNC(=O)CN(Cc1ccco1)S(=O)(=O)c1ccc(C(C)=O)cc1,/,/,i,/
CCCCNS(=O)(=O)c1ccc2nc(SCC(=O)Nc3sccc3C#N)[nH]c2c1,100*,i,i,i
O=S(=O)(NC1CCCCC1N1CCN(c2ccc(F)cc2)CC1)c1ccc(Cl)cc1 (configuration not stated),i,i,-34*,i
C=CCN(C(=O)Cn1nnc2ccccc21)C(C(=O)NCCOC)c1ccc(OC)cc1OC (configuration not stated),i,i,-6*,i
SMILES,TMEM16A inh,CHT inh,ANO1 activ,CHT PAM
O=C(NC(=S)Nc1ccc2nc[nH]c2c1)c1ccccc1,i,i,i,i
COc1ccc(CCC(=O)OCC(=O)NCc2ccc(OC)c(OC)c2)cc1OC,/,/,i,/
C[C@@H](C(=O)NCCc1ccccc1F)N1C(=O)N2CCc3c([nH]c4ccccc34)[C@@]2(C)C1=O,25*,i,i,i
COc1cc(S(=O)(=O)Nc2ccc(C)cc2)ccc1N=Cc1c(C)c(C#N)c(=O)n(C)c1O,i,i,-6*,i
O=C(O)CCc1c(C(=O)O)[nH]c2ccccc12,i,i,-16*,i
CC1(C)CC2CC(C)(CN2S(=O)(=O)c2ccc(C(=O)Nc3cc(S(=O)(=O)N4CCOCC4)ccc3Cl)cc2)C1 (configuration not stated),i,i,-12*,i
CC(C)N(C(=S)Nc1cccc(C(F)(F)F)c1)C(C)c1ccccn1 (configuration not stated),100*,i,i,i
Cc1c(CCOC(=O)CC23CC4CC(CC(C)(C4)C2)C3)sc[n+]1CC(=O)c1ccccc1,100*,i,i,i
CC(C)Nc1nc(Cl)nc(N(C#N)CN2C(=O)c3ccccc3S2(=O)=O)n1,i,i,i,i
Cc1ccc(NC(=O)COc2ccc(C(=O)c3ccccc3)cc2)c(O)c1,i,i,i,i
O=C(OCC(=O)N(Cc1ccccc1)Cc1ccccc1)c1ccccc1O,/,/,i,/
Cc1nc(Nc2ccc(S(N)(=O)=O)cc2)sc1C(=O)Nc1ccccc1,i,i,-8.9*,i
Cc1ccc(S(=O)(=O)Nc2nc3ccccc3nc2Nc2cccc(S(=O)(=O)N3CCCC3)c2)cc1,i,i,i,i
Cc1ccc(CCNS(=O)(=O)c2ccc3c(c2)NC(=O)C(C)C(=O)N3)cc1 (configuration not stated),i,i,i,i
Cc1ccc2nc(N3C(=O)C(O)=C(C(=O)c4ccco4)C3c3ccc(O)cc3)sc2c1 (configuration not stated),25*,i,i,i
Cc1nc(Nc2ccc3c(c2)OCCO3)c2oc3ccccc3c2n1,i,i,i,i
C/C(=C\C(=O)c1ccc(Br)cc1)NCc1ccc(C)cc1,100*,i,i,i
CCC1(C)Cc2c(C#N)c(N)n(-c3ccccc3)c(=S)c2CO1 (configuration not stated),i,i,i,i
O=C(Cc1ccc(Cl)cc1Cl)Nc1ccncc1Cl,25*,i,i,i
CCC(C)(C)c1ccc(OCCCC[n+]2cccc(C)c2C)c(C(C)(C)CC)c1,100*,i,i,i
CCOc1ccc(N(CC(=O)N/N=C/c2ccccn2)S(=O)(=O)c2ccc(Cl)cc2)cc1,i,i,i,i
CCCc1ccc(C(C)NC(=S)NC2CCCCC2)cc1 (configuration not stated),100*,i,i,i
COc1cccc(C2C(C(=O)OC(C)C)=C(C)N=c3s/c(=C\c4ccc(C(=O)O)cc4)c(=O)n32)c1 (configuration not stated),i,i,-4.8*,i
NC(=O)CSc1nc2cc(S(=O)(=O)N3CCOCC3)ccc2o1,/,/,i,/
Cc1ccc(CNC(=O)c2ccccc2NS(C)(=O)=O)cc1,i,i,i,i
CC(=O)[C@@]1(O)CC[C@H]2[C@@H]3CCC4=CC(=O)CC[C@]4(C)[C@H]3[C@@H](O)C[C@@]21C,100*,-6.6*,i,i
O=C(O)CCCCCn1c(SCC(=O)c2ccc(O)c(O)c2)nc2ccsc2c1=O,i,i,i,i
O=C(NCC1CCCO1)c1ccccc1-c1nc(-c2ccc(F)cc2)no1 (configuration not stated),100*,i,i,i
